Here are results for 31 compounds from PubChem BioAssay (EPA / NIEHS).

Inconclusive results are not listed. Active and inactive are the calls of the source. The calls were made as follows, unless noted: active = hit-call score of the fitted dose curve at least 0.9, where 1 is the maximum; inactive = score below 0.9.

A short description of test [1]: ATG_TGFb_CIS: Attagene CIS-FACTORIAL HepG2 Assay for human Transforming Growth Factor (TGF) (AID 2282967). The following applies: HepG2 Attagene CIS TGFb reporter, mRNA transcription; actives raise or lower the signal. The procedure, abridged: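 Multiplexed cis-reporter HepG2 system, 24 h treatment; mRNA induction read by fluorescence after RT-PCR and CE; DMSO negative control, bidirectional curve fitting.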

Test [2] is described as follows: ATG_VDRE_CIS: Attagene CIS-FACTORIAL HepG2 Assay for human Vitamin D Receptor Element (VDRE) (AID 2282968). The conditions noted are these: HepG2 VDRE cis-reporter transcription, actives raise or lower the signal. The procedure, abridged: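 Transiently transfected HepG2 cells carrying cis-regulated reporter transcription units were exposed for 24 h. Reporter mRNA was measured by RT-PCR with fluorescent labelling and capillary electrophoresis, and fitted in both directions against DMSO.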

In test [3] the target is Nuclear receptor subfamily 1 group I member 3 (Homo sapiens) (UniProt Q14994). As to the kind of experiment: ATG_CAR_TRANS: Attagene TRANS-FACTORIAL HepG2 Assay for human Constitutive Androstane Receptor (CAR) (AID 2282969; active = hit-call score of the fitted dose curve at least 0.9, where 1 is the maximum;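 also: activators raise reporter mRNA above DMSO so AC50 marks induction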). The conditions noted are these: HepG2 Attagene TRANS-FACTORIAL CAR reporter. The method in brief:
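HepG2 cells transiently transfected with GAL4-UAS reporter units; TRANS format reads activity of exogenous chimeric NR-Gal4 protein. After 24 h dosing, reporter mRNA quantified by RT-PCR, 6-FAM labelling and capillary electrophoresis; gain of signal fitted against DMSO.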

The target in test [4] is X-box-binding protein 1 (Homo sapiens) (UniProt P17861). Nature of the test: ATG_Xbp1_CIS: Attagene CIS-FACTORIAL HepG2 Assay for human X-box Binding Protein 1 (XBP1) (AID 2282972). The following applies: HepG2 XBP1 cis-element reporter, Attagene multiplex; actives raise or lower the signal. The procedure, abridged: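 HepG2 cells transiently transfected with multiple cis-element reporter units report endogenous TF activity; 24 h exposure, then reporter mRNA measured by RT-PCR, 6-FAM labelling, HpaI digestion and capillary electrophoresis. Bidirectional fitting versus DMSO.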
Chain of X-box-binding protein 1 (Homo sapiens) (P17861 whole entry, looked up): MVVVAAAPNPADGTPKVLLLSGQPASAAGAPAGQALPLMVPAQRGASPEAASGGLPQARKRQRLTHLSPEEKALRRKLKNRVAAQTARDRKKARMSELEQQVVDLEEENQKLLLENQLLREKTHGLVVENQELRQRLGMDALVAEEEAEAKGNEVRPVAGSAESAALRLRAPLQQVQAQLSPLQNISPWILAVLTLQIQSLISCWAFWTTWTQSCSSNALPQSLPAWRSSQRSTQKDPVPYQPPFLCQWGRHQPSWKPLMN

Test [5] can be described thus: ATG_M_19_TRANS: Attagene TRANS-FACTORIAL HepG2 Assay for M19 Transcription Factor (Internal Marker) (AID 2282974; active = hit-call score of the fitted dose curve at least 0.9, where 1 is the maximum). The following applies: HepG2 Attagene TRANS-FACTORIAL M19 internal marker reporter. The procedure, abridged: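 Measured here: internal-marker reporter transcript from HepG2 cells transfected with MRTUs, harvested at 24 h. cDNA PCR products were 6-FAM labelled by primer extension, cut with HpaI for 2 h at 37 C, and resolved by CE.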

Test [6] is described as follows: ATG_GAL4_TRANS: Attagene TRANS-FACTORIAL HepG2 Assay for GAL4 (Internal Marker) (AID 2282976; active = hit-call score of the fitted dose curve at least 0.9, where 1 is the maximum). The conditions noted are these: HepG2 Attagene TRANS GAL4 internal marker reporter. The procedure, abridged: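 RT-PCR/capillary electrophoresis readout of reporter mRNA. HepG2, transient MRTU transfection (GAL4-UAS reporters), 24 h compound exposure. Background-control endpoint, positive direction vs DMSO baseline.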

Test [7] deals with Glucocorticoid receptor (Homo sapiens) (UniProt P04150). Nature of the test: ATG_GR_TRANS: Attagene TRANS-FACTORIAL HepG2 Assay for human Glucocorticoid Receptor (GR) (AID 2282978; active = hit-call score of the fitted dose curve at least 0.9, where 1 is the maximum;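 also: activators score as hits since higher reporter transcript over DMSO is fitted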). The following applies: HepG2 Attagene TRANS GR reporter, mRNA transcription. The method in brief:
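Measurement of GAL4-UAS-driven reporter mRNA in human HepG2 liver cells 24 h post-dosing, using RT-PCR with fluorescent labelling and capillary electrophoresis; the transfected constructs report exogenous NR-GAL4 chimera activity, fitted upward against DMSO.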

The target in test [8] is Estrogen-related receptor gamma (Homo sapiens) (UniProt P62508). As to the kind of experiment: ATG_ERRg_TRANS: Attagene TRANS-FACTORIAL HepG2 Assay for human Estrogen-Related Receptor gamma (ERRg) (AID 2282977; active = hit-call score of the fitted dose curve at least 0.9, where 1 is the maximum;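 also: hits increase reporter signal over DMSO so potencies reflect activators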). The following applies: HepG2 Attagene TRANS reporter, ERRg transactivation. The method in brief:
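HepG2 cells transiently transfected with multiplexed GAL4-UAS reporter units driven by chimeric NR-Gal4 proteins; 24 h exposure. Reporter mRNA quantified by RT-PCR, fluorescent labelling, HpaI digestion and capillary electrophoresis; gain of signal vs DMSO.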

In test [9] the target is Steroid hormone receptor ERR1 (Homo sapiens) (UniProt P11474). As to the kind of experiment: ATG_ERRa_TRANS: Attagene TRANS-FACTORIAL HepG2 Assay for human Estrogen-Related Receptor alpha (ERRa) (AID 2282971; active = hit-call score of the fitted dose curve at least 0.9, where 1 is the maximum). The following applies: HepG2 Attagene TRANS reporter, ERRa transactivation. The method in brief:
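Transfected HepG2, 24 h dosing, ERRa-Gal4 chimera driving GAL4-UAS reporter. Readout: reporter mRNA via RT-PCR plus capillary electrophoresis (fluorescence). Positive direction vs DMSO control.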

Test [10] addresses Estrogen receptor (Homo sapiens) (UniProt P03372). As to the kind of experiment: ATG_ERa_TRANS: Attagene TRANS-FACTORIAL HepG2 Assay for human Estrogen Receptor alpha (ERa) (AID 2282970; active = hit-call score of the fitted dose curve at least 0.9, where 1 is the maximum). The conditions noted are these: HepG2 Attagene TRANS ERa GAL4 reporter, mRNA. The procedure, abridged: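 After 24 h of compound treatment, RNA from HepG2 cells bearing transfected GAL4-UAS reporter constructs is converted to cDNA, amplified and fluorescently labelled. Capillary electrophoresis resolves the ERa-linked reporter; DMSO serves as negative control.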

Chain of Glucocorticoid receptor (Homo sapiens) (P04150 whole entry, looked up, the tested form may be a part): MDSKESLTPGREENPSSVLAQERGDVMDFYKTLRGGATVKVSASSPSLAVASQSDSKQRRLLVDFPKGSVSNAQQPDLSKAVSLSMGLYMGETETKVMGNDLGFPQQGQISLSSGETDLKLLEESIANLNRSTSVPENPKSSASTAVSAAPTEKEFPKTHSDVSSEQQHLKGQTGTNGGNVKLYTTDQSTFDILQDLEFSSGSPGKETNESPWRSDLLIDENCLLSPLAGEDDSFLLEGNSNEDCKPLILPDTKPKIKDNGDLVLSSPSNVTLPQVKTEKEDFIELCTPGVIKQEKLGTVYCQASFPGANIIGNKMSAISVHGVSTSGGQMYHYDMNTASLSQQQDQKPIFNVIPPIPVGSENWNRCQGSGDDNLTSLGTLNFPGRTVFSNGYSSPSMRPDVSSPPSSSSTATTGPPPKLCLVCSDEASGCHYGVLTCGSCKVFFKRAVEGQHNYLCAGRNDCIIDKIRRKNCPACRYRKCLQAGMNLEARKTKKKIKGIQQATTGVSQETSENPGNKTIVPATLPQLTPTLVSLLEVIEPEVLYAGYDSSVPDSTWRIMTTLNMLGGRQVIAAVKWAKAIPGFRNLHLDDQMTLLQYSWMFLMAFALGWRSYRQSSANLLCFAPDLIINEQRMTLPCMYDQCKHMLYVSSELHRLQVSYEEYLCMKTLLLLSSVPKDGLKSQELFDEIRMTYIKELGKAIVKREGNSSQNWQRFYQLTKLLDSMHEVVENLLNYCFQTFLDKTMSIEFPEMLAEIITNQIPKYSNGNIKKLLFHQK
Chain of Estrogen-related receptor gamma (Homo sapiens) (P62508 whole entry, looked up, the tested form may be a part): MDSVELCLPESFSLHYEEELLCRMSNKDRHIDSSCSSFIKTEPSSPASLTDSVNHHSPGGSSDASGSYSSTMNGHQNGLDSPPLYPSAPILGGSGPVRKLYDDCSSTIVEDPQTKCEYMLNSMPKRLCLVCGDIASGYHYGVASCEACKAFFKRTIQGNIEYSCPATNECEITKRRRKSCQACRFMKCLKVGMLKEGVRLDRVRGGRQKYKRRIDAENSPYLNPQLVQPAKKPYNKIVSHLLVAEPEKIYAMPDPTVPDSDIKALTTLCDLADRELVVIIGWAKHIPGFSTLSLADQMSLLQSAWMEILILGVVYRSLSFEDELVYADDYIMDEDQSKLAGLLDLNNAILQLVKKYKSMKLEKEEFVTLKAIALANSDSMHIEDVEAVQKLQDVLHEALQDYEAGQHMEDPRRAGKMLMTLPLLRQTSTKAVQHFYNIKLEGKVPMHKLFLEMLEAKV
Chain of Nuclear receptor subfamily 1 group I member 3 (Homo sapiens) (Q14994 whole entry, looked up, the tested form may be a part): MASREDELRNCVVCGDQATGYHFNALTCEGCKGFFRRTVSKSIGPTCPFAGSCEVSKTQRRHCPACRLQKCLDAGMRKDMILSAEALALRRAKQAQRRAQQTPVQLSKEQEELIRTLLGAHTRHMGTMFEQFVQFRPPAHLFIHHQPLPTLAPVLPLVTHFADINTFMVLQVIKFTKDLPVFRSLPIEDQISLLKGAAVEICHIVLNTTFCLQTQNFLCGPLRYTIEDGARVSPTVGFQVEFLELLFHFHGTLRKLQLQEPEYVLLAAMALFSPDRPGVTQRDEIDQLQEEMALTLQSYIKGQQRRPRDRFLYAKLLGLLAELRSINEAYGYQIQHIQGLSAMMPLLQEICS
Chain of Estrogen receptor (Homo sapiens) (P03372 whole entry, looked up, the tested form may be a part): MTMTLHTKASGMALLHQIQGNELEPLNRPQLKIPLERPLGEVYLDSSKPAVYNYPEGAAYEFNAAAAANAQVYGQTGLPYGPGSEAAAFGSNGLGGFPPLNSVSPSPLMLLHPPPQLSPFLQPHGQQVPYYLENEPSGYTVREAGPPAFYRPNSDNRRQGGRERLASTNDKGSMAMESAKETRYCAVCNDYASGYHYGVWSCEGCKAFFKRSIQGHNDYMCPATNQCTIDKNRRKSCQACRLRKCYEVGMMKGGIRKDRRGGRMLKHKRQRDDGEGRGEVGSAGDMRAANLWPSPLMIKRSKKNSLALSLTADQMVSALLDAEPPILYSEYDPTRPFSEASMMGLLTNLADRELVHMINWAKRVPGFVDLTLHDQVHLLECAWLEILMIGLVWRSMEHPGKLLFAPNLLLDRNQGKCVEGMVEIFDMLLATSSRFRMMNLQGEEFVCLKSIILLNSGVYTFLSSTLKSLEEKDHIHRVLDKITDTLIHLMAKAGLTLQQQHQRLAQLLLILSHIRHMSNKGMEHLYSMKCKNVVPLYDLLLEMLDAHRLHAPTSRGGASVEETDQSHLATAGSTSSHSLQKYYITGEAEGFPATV
Chain of Steroid hormone receptor ERR1 (Homo sapiens) (P11474 whole entry, looked up, the tested form may be a part): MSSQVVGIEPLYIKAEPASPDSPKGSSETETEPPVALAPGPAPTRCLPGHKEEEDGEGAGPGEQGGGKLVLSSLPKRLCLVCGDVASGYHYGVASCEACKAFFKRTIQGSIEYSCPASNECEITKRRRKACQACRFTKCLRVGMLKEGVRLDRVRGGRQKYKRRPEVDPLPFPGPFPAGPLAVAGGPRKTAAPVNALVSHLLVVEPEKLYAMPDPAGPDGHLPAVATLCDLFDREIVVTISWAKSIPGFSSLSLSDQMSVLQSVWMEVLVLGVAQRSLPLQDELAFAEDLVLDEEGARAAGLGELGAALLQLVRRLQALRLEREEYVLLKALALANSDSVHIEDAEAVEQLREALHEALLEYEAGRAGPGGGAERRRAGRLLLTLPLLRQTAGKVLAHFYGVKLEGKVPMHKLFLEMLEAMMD

Regarding `CCCCCCOC(=O)CCC`, the call in test [1], in test [2], in test [3], in test [4] and in test [5] was inactive.
For `CCOc1ccc(N=Nc2ccc(C=Cc3ccc(N=Nc4ccc(OCC)cc4)cc3S(=O)(=O)O)c(S(=O)(=O)O)c2)cc1`, the result in [1], in test [2], in test [3], in test [4] and in test [5] was inactive.
For `CC(=O)O[C@H]1C[C@@H]2CC[C@@]1(C)C2(C)C`, the compound was classed as inactive in test [1], in test [2], in test [3], in test [4], in test [5] and in test [6]. In addition, the compound was classed as inactive in test [7].
Turning to `CC(=O)NCCO`, the result in [1], in test [2], in [3], in [4], in test [5] and in test [6] was inactive. Moreover, in test [7], the outcome was inactive.
What is called AC50 is the concentration giving half of the maximal activity seen. On to `Cc1c(C2(c3cc(Br)c(O)c(Br)c3C)OS(=O)(=O)c3ccccc32)cc(Br)c(O)c1Br`, for which the call in [1], in test [3], in [4], in test [5], in test [6] and in test [8] was inactive. The call in [7] was inactive. Moreover, the concentration at half-maximal activity (AC50) in test [2] was 22.7 µM (active).
Take `O=C(c1ccccc1)C(O)c1ccccc1` (configuration not stated): the compound was called inactive in test [1], in test [2], in [3], in test [4], in test [5] and in test [7].
`Cc1ccc(OC(=O)c2ccccc2O)cc1`: the outcome in test [1], in test [2], in [3], in test [4], in [5] and in test [8] was inactive.
In the case of `COC(C)(C)CC(C)=O`, the result in [1], in test [2], in test [3], in test [4], in test [5] and in test [6] was inactive. For the same compound, the result in test [7] was inactive.
For the compound `CCOC(=O)COC(=O)c1cc(Oc2ccc(C(F)(F)F)cc2Cl)ccc1[N+](=O)[O-]`, the results for the AC50 in test [1] and in [2] were 144 µM (active) and 33.5 µM (active), respectively. Also, the compound was called inactive in [3], in [4] and in test [5].
On to `C=CC(=O)OCCCC`, for which the result in test [1], in test [2], in test [3], in test [4] and in test [5] was inactive.
As for `CCCOCCO`, the result in [1], in test [2], in test [3], in test [4], in test [5] and in test [6] was inactive. In addition, the call in [7] was inactive.
With `CCCC(=O)OC(C)(C)Cc1ccccc1`, the compound was classed as inactive in test [1], in test [2], in test [3], in test [4], in [5] and in test [6]. For the same compound, the result in test [7] was inactive.
`O=C(O)c1cc(C(=O)O)cc([N+](=O)[O-])c1`: the call in [1], in test [2], in test [3], in test [4], in [5] and in test [6] was inactive. In addition, the compound was called inactive in [7].
With `CCCCCc1ccco1`, the compound was called inactive in test [1], in [2], in [3], in test [4] and in test [5].
As to `CCC(C)S` (configuration not stated), the compound was classed as inactive in test [1], in test [2], in test [3], in test [4], in test [5] and in test [7].
As for `CCCCCCC(CO)CCCC` (configuration not stated), the outcome in test [1], in [2], in test [3], in test [4], in test [5] and in test [7] was inactive.
Consider `CC1(C)COCN1`, for which the outcome in test [1], in test [2], in test [3], in test [4], in [5] and in test [6] was inactive.
`CCOc1ccc(NC(=O)CC(C)=O)cc1`: the result in test [1], in test [2], in test [3], in test [4], in [5] and in test [8] was inactive.
With `CCCCOCC`, the outcome in test [1], in [2], in [3], in test [4], in [5] and in [6] was inactive. Further, in [8], the compound was classed as inactive.
`C=Cc1ccc(C)cc1`: the outcome in test [1], in [2], in [3], in [4], in test [5] and in test [6] was inactive. Further, the result in [7] was inactive.
As for `CN1CCOCC1`, the compound was classed as inactive in test [1], in [2], in test [9], in test [4], in test [5] and in [6]. Further, the compound was called inactive in test [8] and in test [7].
`CN(c1nccc(=O)[nH]1)C1CCN(c2nc3ccccc3n2Cc2ccc(F)cc2)CC1`: the call in [1], in test [10], in test [4] and in [6] was inactive. The AC50 in test [2] was 9.35 µM (active).
As to `Oc1ccc2cc(SSc3ccc4cc(O)ccc4c3)ccc2c1`, the compound was called inactive in test [1], in [3] and in test [6]. The figures for the AC50 in [2] and in [4] were 27.6 µM (active) and 40.2 µM (active), respectively.
As to `CCCCCCCCCCCCN1CCCCCC1=O`, the result in test [1], in [2], in [3] and in test [7] was inactive. Moreover, the AC50 in test [4] was 14.5 µM (active).
Turning to `NCCNc1cccc2ccccc12`, the compound was classed as inactive in test [1], in test [3] and in test [7]. Besides, the AC50 in test [2] is 155 µM (active).
`CCCCCCCCCCCC(=O)OCC(O)CO` (configuration not stated): the outcome in test [1], in [2], in test [10], in test [4] and in test [6] was inactive.
With `CCCCCCCCN1CCCC1=O`, the compound was called inactive in test [1], in test [2], in [3], in test [4] and in test [7].
On to `C=CC(C)C#N` (configuration not stated), for which the outcome in [1], in test [2], in [3], in test [4], in test [6] and in test [7] was inactive.
In the case of `CC(=O)O[C@@H]1CC2CCC1(C)C2(C)C` (some centres not stated), the outcome in test [1], in [2], in test [3], in test [5] and in test [6] was inactive.
As to `CCCCC1(COC(=O)CCC(=O)O)C(=O)N(c2ccccc2)N(c2ccccc2)C1=O`, the compound was called inactive in test [1], in test [2], in test [10] and in test [4].
As to `O=C(O)COCC(=O)O`, the compound was classed as inactive in [1], in [2], in [3], in [4] and in test [6].
